PubChem BioAssay AID1159580 (chemical genetic matrix, 2015)
Out of some 5,500 compounds screened, about 2,000 (36%) were called active. Another 18% or so got no clear call; they are omitted. No stated cut-off is given here; in the data, active means normalized growth mostly below about 0.91 (no sharp cut-off); inconclusive means no clear call, values can overlap the other calls; inactive means mostly above about 0.92. This is one part of the list.

Experiment: chemical genetic growth profiling, strain panel (AID 1159580);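 further: tested at 20 µM; growth read once vehicle control cultures reached saturation at 30 °C; 1 = growth at the plate median or of vehicle wells; lower values mean less growth of the strain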
Conditions: growth OD

Measured: normalized growth

C[C@]12CCC(=O)C=C1C=CC1C2CC[C@@]2(C)C1CC[C@@]2(O)CCC(=O)O (some centres not stated)
inactive: S. cerevisiae deletion strains, locus YJR075W, strain HOC1, hits give low values 0.991 | S. cerevisiae deletion strains, locus YKL009W, strain mrt4, hits give low values 0.962 | S. cerevisiae deletion strains, locus YKL068W, hits give low values 0.995 | S. cerevisiae deletion strains, locus YKL085W, strain MDH1 (second series), hits give low values 0.993 | S. cerevisiae deletion strains, locus YKL085W, strain MDH1, hits give low values 0.993 | S. cerevisiae deletion strains, locus YKL160W, strain elf1, hits give low values 0.996 | S. cerevisiae deletion strains, locus YKL190W, strain CNB1, hits give low values 1.01 | S. cerevisiae deletion strains, locus YKR001C, strain vps1, hits give low values 0.98 | S. cerevisiae deletion strains, locus YKR026C, strain gcn3, hits give low values 1.03 | S. cerevisiae deletion strains, locus YKR091W, strain srl3, hits give low values 1.01 | S. cerevisiae deletion strains, locus YLL001W, strain dnm1, hits give low values 1.01 | S. cerevisiae deletion strains, locus YLL026W, hits give low values 1 | S. cerevisiae deletion strains, locus YLL041C, strain sdh2, hits give low values 1.01 | S. cerevisiae deletion strains, locus YLR027C, strain aat2, hits give low values 1.01 | S. cerevisiae deletion strains, locus YLR039C, strain RIC1, hits give low values 0.986 | S. cerevisiae deletion strains, locus YLR058C, strain SHM2, hits give low values 0.994 | S. cerevisiae deletion strains, locus YLR102C, strain apc9, hits give low values 0.999 | S. cerevisiae deletion strains, locus YLR113W, strain HOG1, hits give low values 1.06 | S. cerevisiae deletion strains, locus YLR221C, strain rsa3, hits give low values 1.01 | S. cerevisiae deletion strains, locus YLR258W, strain gsy2, hits give low values 1.02 | S. cerevisiae deletion strains, locus YLR262C, strain YPT6 (second series), hits give low values 0.93 | S. cerevisiae deletion strains, locus YLR262C, strain YPT6, hits give low values 0.983 | S. cerevisiae deletion strains, locus YLR268W, strain sec22, hits give low values 0.929 | S. cerevisiae deletion strains, locus YLR320W, strain mms22, hits give low values 1.01 | S. cerevisiae deletion strains, locus YLR330W, strain CHS5, hits give low values 1.02 | S. cerevisiae deletion strains, locus YLR342W, strain FKS1 (second series), hits give low values 1.05 | S. cerevisiae deletion strains, locus YLR342W, strain FKS1, hits give low values 0.995 | S. cerevisiae deletion strains, locus YLR357W, strain rsc2, hits give low values 1.01 | S. cerevisiae deletion strains, locus YLR370C, strain arc18, hits give low values 1.02 | S. cerevisiae deletion strains, locus YLR371W, strain rom2, hits give low values 0.985 | S. cerevisiae deletion strains, locus YLR384C, strain iki3, hits give low values 1.02 | S. cerevisiae deletion strains, locus YLR418C, strain cdc73, hits give low values 0.977 | S. cerevisiae deletion strains, locus YML016C, strain PPZ1, hits give low values 0.99 | S. cerevisiae deletion strains, locus YML032C, strain rad52, hits give low values 0.978 | S. cerevisiae deletion strains, locus YML120C, strain ndi1, hits give low values 1.02 | S. cerevisiae deletion strains, locus YML124C, strain tub3, hits give low values 0.996 | S. cerevisiae deletion strains, locus YMR058W, strain fet3, hits give low values 1.02 | S. cerevisiae deletion strains, locus YMR078C, strain ctf18, hits give low values 0.979 | S. cerevisiae deletion strains, locus YMR125W, strain sto1, hits give low values 1.04 | S. cerevisiae deletion strains, locus YMR129W, hits give low values 1.03 | S. cerevisiae deletion strains, locus YMR205C, strain PFK2, hits give low values 1.05 | S. cerevisiae deletion strains, locus YMR223W, strain ubp8, hits give low values 1.01 | S. cerevisiae deletion strains, locus YMR231W, strain pep5, hits give low values 1.02 | S. cerevisiae deletion strains, locus YMR263W, strain SAP30, hits give low values 0.988 | S. cerevisiae deletion strains, locus YMR307W, strain GAS1, hits give low values 1.01 | S. cerevisiae deletion strains, locus YNL067W, strain RPL9B, hits give low values 0.969 | S. cerevisiae deletion strains, locus YNL071W, strain lat1, hits give low values 1.01 | S. cerevisiae deletion strains, locus YNL128W, strain TEP1, hits give low values 0.995 | S. cerevisiae deletion strains, locus YNL153C, strain GIM3, hits give low values 0.977 | S. cerevisiae deletion strains, locus YNL183C, strain NPR1, hits give low values 0.995 | S. cerevisiae deletion strains, locus YNL209W, strain ssb2, hits give low values 1.02 | S. cerevisiae deletion strains, locus YNL233W, strain BNI4, hits give low values 0.99 | S. cerevisiae deletion strains, locus YNL248C, strain rpa49, hits give low values 1.04 | S. cerevisiae deletion strains, locus YNL250W, strain rad50, hits give low values 0.993 | S. cerevisiae deletion strains, locus YNL271C, strain bni1, hits give low values 0.986 | S. cerevisiae deletion strains, locus YNL298W, strain CLA4, hits give low values 0.984 | S. cerevisiae deletion strains, locus YNL307C, strain MCK1, hits give low values 0.989 | S. cerevisiae deletion strains, locus YNL322C, strain KRE1 (second series), hits give low values 1.02 | S. cerevisiae deletion strains, locus YNL322C, strain KRE1, hits give low values 1 | S. cerevisiae deletion strains, locus YNR049C, strain mso1, hits give low values 1.02 | S. cerevisiae deletion strains, locus YNR052C, strain pop2, hits give low values 0.996 | S. cerevisiae deletion strains, locus YOL006C, strain TOP1, hits give low values 0.951 | S. cerevisiae deletion strains, locus YOL012C, strain htz1 1.54 | S. cerevisiae deletion strains, locus YOL147C, strain pex11, hits give low values 0.989 | S. cerevisiae deletion strains, locus YOR001W, strain rrp6, hits give low values 1 | S. cerevisiae deletion strains, locus YOR061W, strain CKA2, hits give low values 0.995 | S. cerevisiae deletion strains, locus YOR069W, strain VPS5, hits give low values 0.985 | S. cerevisiae deletion strains, locus YOR070C, strain gyp1, hits give low values 1.03 | S. cerevisiae deletion strains, locus YOR080W, strain dia2, hits give low values 1.02 | S. cerevisiae deletion strains, locus YOR083W, strain WHI5, hits give low values 0.965 | S. cerevisiae deletion strains, locus YOR106W, strain vam3, hits give low values 1.01 | S. cerevisiae deletion strains, locus YOR136W, strain idh2, hits give low values 0.987 | S. cerevisiae deletion strains, locus YOR144C, strain elg1, hits give low values 0.994 | S. cerevisiae deletion strains, locus YOR184W, strain ser1, hits give low values 0.977 | S. cerevisiae deletion strains, locus YOR231W, strain MKK1, hits give low values 1.05 | S. cerevisiae deletion strains, locus YOR265W, strain rbl2, hits give low values 1.02 | S. cerevisiae deletion strains, locus YOR270C, strain vph1, hits give low values 1.05 | S. cerevisiae deletion strains, locus YOR290C, strain snf2, hits give low values 1.02 | S. cerevisiae deletion strains, locus YOR316C, strain cot1, hits give low values 0.995 | S. cerevisiae deletion strains, locus YPL051W, strain arl3, hits give low values 1 | S. cerevisiae deletion strains, locus YPL055C, strain LGE1, hits give low values 1.02 | S. cerevisiae deletion strains, locus YPL078C, strain atp4, hits give low values 1.01 | S. cerevisiae deletion strains, locus YPL106C, strain sse1, hits give low values 1.01 | S. cerevisiae deletion strains, locus YPL240C, strain hsp82, hits give low values 1.02 | S. cerevisiae deletion strains, locus YPL241C, strain CIN2, hits give low values 1 | S. cerevisiae deletion strains, locus YPL256C, strain CLN2, hits give low values 1.1 | S. cerevisiae deletion strains, locus YPR119W, strain clb2, hits give low values 0.994 | S. cerevisiae deletion strains, locus YPR141C, strain kar3, hits give low values 0.982 | S. cerevisiae deletion strains, locus YPR163C, strain tif3, hits give low values 0.991 | S. cerevisiae deletion strains, locus YPR167C, strain met16, hits give low values 0.995 | S. cerevisiae deletion strains, strain wtn01, hits give low values 0.953 | S. cerevisiae strains, strain wild type, hits give low values 1
